# This is one part of a sample in which hits are shown more often than they occur.
# LmPK inh: qHTS Assay for Inhibitors of Leishmania Mexicana Pyruvate Kinase (LmPK). 290,000 compounds, 0.37% hits. purified LmPK, Kinase-Glo ATP luminescence, 1 h. Potency, µM (top dose mostly 57.5 µM), for inactives: top-dose activity change, negative = inhibition, most hits filed as inhibitors; note: potency is the fitted concentration of half-maximal effect; % is set by controls: 0 for no effect and ±100 for the full control effect
#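 In 50 mM imidazole pH 7.2 with 7 mM MgCl2, LmPK (0.1 nM) turned over PEP (0.5 mM) and ADP (0.1 mM) for 1 h at room temperature. Luciferase read-out of ATP.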
# Giardia FBPA inh-1: qHTS Assay for Inhibitors of Fructose-1,6-bisphosphate Aldolase from Giardia Lamblia | A8B2U2 | purified Giardia FBPA | Potency, µM (top dose mostly 59.6 µM), for inactives: at the highest dose activity, negative = inhibition, usual class: inhibitors | 290,000 compounds, 0.71% hits | AID 2451, 2010; note: potency is the fitted concentration of half-maximal effect; % is set by controls: 0 for no effect and ±100 for the full control effect; nearly all actives have a fitted effect of over 55% in size
# Target sequence (A8B2U2 whole entry, looked up): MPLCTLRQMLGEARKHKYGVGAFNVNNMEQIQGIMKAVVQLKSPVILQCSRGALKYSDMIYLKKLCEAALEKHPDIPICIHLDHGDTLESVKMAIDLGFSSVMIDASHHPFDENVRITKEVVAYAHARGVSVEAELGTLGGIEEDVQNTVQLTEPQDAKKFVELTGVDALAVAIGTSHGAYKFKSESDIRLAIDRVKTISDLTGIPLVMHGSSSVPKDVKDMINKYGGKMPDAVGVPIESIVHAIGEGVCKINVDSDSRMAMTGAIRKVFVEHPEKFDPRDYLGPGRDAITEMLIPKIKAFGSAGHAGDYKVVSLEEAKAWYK
#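 Giardia FBPA (40 nM reagent) was preincubated 10 min at RT with compound (up to 57.5 uM final), then substrate plus GAPDH/TPI/NAD/arsenate coupling system with diaphorase/resazurin was added; resorufin fluorescence (525/598 nm) was read after 20 min.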
# Cycloheximide cs: Cycloheximide Counterscreen for Small Molecule Inhibitors of Shiga Toxin. cell reporter, cycloheximide protein synthesis inhibition counterscreen. max response, %. 300,000 compounds, 12% hits. AID 2314, 2010; in the data active = max response mostly above about 13%, no sharp cut-off; inactive = mostly below about 14%; note: read at 38.3 µM for the half of the compounds with a filed dose; 0% is about no effect
# Sm TGR block: qHTS Assay for the Inhibitors of Schistosoma Mansoni Peroxiredoxins; 360,000 compounds, 3% hits; AID 485364, 2010; purified TGR, DTNB reduction, TNB absorbance 405 nm; Potency, µM (series often up to 114 µM), for the others: top-dose activity change, negative = inhibition, usual class: inhibitors; Schistosoma mansoni thioredoxin glutathione reductase (TGR), Q962Y6; note: potency is the fitted concentration of half-maximal effect; % is set by controls: 0 for no effect and ±100 for the full control effect; nearly all actives have a fitted effect of over 60% in size
#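 TGR 20 nM + NADPH 100 uM (dispensed conc.), cpd preinc 15 min RT; start with NADPH (500 uM addition) then DTNB (15 mM addition). Kinetic TNB absorbance, 405 nm filter. Four-parameter Hill fit across titration.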
# Shiga inhibitor: A qHTS for Small Molecule Inhibitors of Shiga Toxin. Vero cells, Shiga toxin protein synthesis inhibition reporter. inhibition, % at 38.7 µM. 290,000 compounds, 9.2% hits; in the data active = inhibition mostly above about 28%, no sharp cut-off; inactive = mostly below about 43%; note: 0% is about no effect
# TbPYK inhibitor: qHTS of Trypanosoma Brucei Inhibitors; pyruvate kinase (Trypanosoma brucei), Q57TT1; TbPYK enzyme, Kinase-Glo Plus ATP luminescence, 45 min; Potency, µM (doses to about 76.8 µM), inactives show top-dose activity, negative = inhibition, usual class: inhibitors; 410,000 compounds, 0.12% hits; AID 624173, 2012; note: potency is the fitted concentration of half-maximal effect; % is set by controls: 0 for no effect and ±100 for the full control effect; nearly all actives have a fitted effect of over 50% in size
#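 Glycolytic pyruvate kinase of T. brucei was incubated with substrate, test compound and 130 uM ADP for 45 minutes at room temperature. Luminescent Kinase-Glo Plus signal was measured after 10 minutes.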
# Giardia growth: qHTS Assay for Inhibitors of Fructose-1,6-bisphosphate Aldolase from Giardia Lamblia: Giardia lamblia growth inhibition. Giardia lamblia trophozoite growth inhibition. AID 2785, 2010. 1,500 compounds, 5% hits. Potency, µM (highest dose often 57.5 µM), for the others: at the highest dose activity change, negative = inhibition, actives largely listed as inhibitors. shares compounds with Giardia FBPA inh-1;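 note: potency is the fitted concentration of half-maximal effect; trophozoites exposed to compound for 48 h at 37 °C; % is set by controls: 0 for no effect and ±100 for the full control effect; nearly all actives have a fitted effect of over 70% in size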
# Mammalian tox: qHTS Assay for Inhibitors of Fructose-1,6-bisphosphate Aldolase from Giardia Lamblia: Mammalian cellular toxicity. shares compounds with Giardia FBPA inh-1. Potency, µM (doses to about 57.5 µM), for inactives: at the highest dose viability change, negative = toxicity, actives largely listed as inhibitors. 1,500 compounds, 4% hits. mammalian cell viability counter-screen, qHTS;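 note: Chinese hamster ovary cells used as mammalian cytotoxicity surrogate; viability measured as cellular ATP by luminescence; potency is the fitted concentration of half-maximal effect; compound exposure lasted 48 h before reading; % is set by controls: 0 for no effect and ±100 for the full control effect; nearly all actives have a fitted effect of over 60% in size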
# Giardia FBPA inh-2: qHTS Assay for Inhibitors of Fructose-1,6-bisphosphate Aldolase from Giardia Lamblia: Primary screen confirmation | shares compounds with Giardia FBPA inh-1 | purified Giardia aldolase enzyme activity, qHTS | Potency, µM (doses to about 57.5 µM), without a hit: top-dose activity change, negative = inhibition, hits mostly inhibitors | 1,500 compounds, 5% hits | AID 2787, 2010; note: potency is the fitted concentration of half-maximal effect; % is set by controls: 0 for no effect and ±100 for the full control effect; nearly all actives have a fitted effect of over 45% in size
# Rabbit aldolase: qHTS Assay for Inhibitors of Fructose-1,6-bisphosphate Aldolase from Giardia Lamblia: Rabbit FBPA Selectivity | 1,500 compounds, 4% hits | Potency, µM (doses to about 57.5 µM), for inactives: at the highest dose activity, negative = inhibition, hits mostly inhibitors | Rabbit muscle FBPA enzyme inhibition, selectivity counter-screen | shares compounds with Giardia FBPA inh-1; note: potency is the fitted concentration of half-maximal effect; % is set by controls: 0 for no effect and ±100 for the full control effect; nearly all actives have a fitted effect of over 60% in size
# Target sequence (P00883 whole entry, looked up): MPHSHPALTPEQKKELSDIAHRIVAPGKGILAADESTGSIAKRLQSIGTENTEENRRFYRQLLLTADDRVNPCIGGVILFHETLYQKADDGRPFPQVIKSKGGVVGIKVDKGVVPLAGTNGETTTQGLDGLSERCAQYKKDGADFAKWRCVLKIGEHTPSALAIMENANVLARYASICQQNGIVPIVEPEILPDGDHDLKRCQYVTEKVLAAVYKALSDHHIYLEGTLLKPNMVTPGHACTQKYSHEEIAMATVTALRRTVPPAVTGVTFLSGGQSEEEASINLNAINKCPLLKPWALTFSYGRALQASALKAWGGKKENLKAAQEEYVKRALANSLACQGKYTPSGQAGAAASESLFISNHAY
# GAPDH coupling: qHTS Assay for Inhibitors of Fructose-1,6-bisphosphate Aldolase from Giardia Lamblia: Coupling assay counterscreen confirmation; shares compounds with Giardia FBPA inh-1; 1,500 compounds, 6% hits; GAPDH coupling enzyme counterscreen, biochemical, qHTS; Potency, µM (titrated, usually from 57.5 µM), without a hit: top-dose activity change, negative = inhibition, usual class: inhibitors; note: potency is the fitted concentration of half-maximal effect; % is set by controls: 0 for no effect and ±100 for the full control effect; nearly all actives have a fitted effect of over 55% in size
# * = called active by the depositor; i = inactive; ? = inconclusive; nt = not tested or not shown; ! = not active in a repeat; [ ] = dose if it differs, or a comment. Unless noted, calls come from the whole dose curve; as a rule, active = well fitted curve in the direction sought with a large enough effect; inconclusive = small, poorly fitted or top-dose-only effect, or another doubt; inactive = no such curve, though single readings can be large; an effect the other way counts as inactive or inconclusive.
SMILES,LmPK inh,Giardia FBPA inh-1,Cycloheximide cs,Sm TGR block,Shiga inhibitor,TbPYK inhibitor,Giardia growth,Mammalian tox,Giardia FBPA inh-2,Rabbit aldolase,GAPDH coupling
O=C(Nc1ccccc1Cl)O/N=C/c1ccc(F)cc1,nt,nt,nt,nt,nt,0%,nt,nt,nt,nt,nt
COC(=O)C1=C(O)/C(=C\c2cc(C)n(-c3ccccc3F)c2C)N=C1C,-1%,13µM*,34*,25µM*,82*,-17%,-14%,-2%,-18%,-22%,-26%
C=CCN=c1scc(C)n1/N=C/c1ccc(O)c(O)c1,0%,22µM*,37*,?,65*,?,8%,-19%,-25%,-29%,-18%
O=C(c1ccccc1Cl)N1N=C(c2cccs2)CC1c1cccc(O)c1 (stereo not drawn),11%,nt,-2,2%,-3,7%,nt,nt,nt,nt,nt
CC1(C)C2CCC(C2)C1(C)NC(=O)CN1CCN(Cc2ccccc2)CC1 (stereo not drawn),1%,16µM*,-5,9%,-10,-1%,0%[10.4 µM],3%,-4%,4%,-9%
O=C(NC(=S)Nn1cnnc1)c1ccc(F)cc1Cl,-7%,14µM*,6,4%,39,-8%,-14%,11%,-1%,12%,13%
O=C(O)CN(CCN(CC(=O)O)CC(=O)O)CCN(CC(=O)O)CC(=O)O,nt,7.9µM*!,nt,nt,nt,-9%,?,21%,?,14%,1%
O=C(CSc1nc2c(oc3ccccc32)c(=O)n1CC1CCCO1)NCc1ccccc1 (stereo not drawn),nt,nt,nt,-6%,nt,0%,nt,nt,nt,nt,nt
CCCC[C@]12Cc3cc(C#N)ccc3C(O1)c1c(cc(C)n(-c3ccccc3)c1=O)O2,-11%[11.5 µM],-12%[12.9 µM],1,0%[22.9 µM],i,nt,nt,nt,nt,nt,nt
C[C@H](N)C(=O)N1CCC(C(=O)N[C@@H](Cc2ccccc2)C(=O)Nc2ccc(F)cc2)CC1,-6%,16µM*,2,-2%,-4,-10%,-26%,12%,-2%,-3%,3%
O=S(=O)(c1ccc2c(c1)OCCO2)N1CCN(S(=O)(=O)c2c(F)ccc(O)c2F)CC1,nt,nt,3,nt,5,nt,nt,nt,nt,nt,nt
O=C(N1CCCCC1)N1CCC(c2nc3ccccc3[nH]2)CC1,1%,-6%,-4,-18%,-7,1%,nt,nt,nt,nt,nt
O=C(Nc1cc2ccc(O)cc2oc1=O)c1ccccc1,nt,nt,nt,6%,nt,-5%,nt,nt,nt,nt,nt
O=C(O)CSc1cnc2ccccc2n1,-1%,4%,13,-29%,-2,11%,nt,nt,nt,nt,nt
C=C(C)CC(C)(C)C,nt,2%,-4,nt,20,nt,nt,nt,nt,nt,nt
CCOC(=O)C(C(=O)OCC)c1cc(Br)c2noc3c2c1C(=O)c1ccccc1-3,-14%,0.35µM*,-1,0.63µM*,21,-7%,-18%,?,?,?,?
CCc1cccc(NC(=O)CSc2nc3ccsc3c(=O)n2CC)c1,nt,nt,nt,-1%,nt,-2%,nt,nt,nt,nt,nt
CCOc1ccc2oc(C(=O)Nc3ccc(N4CCOCC4)cc3)c(C)c2c1,1%,4%,0,-1%,-4,0%,nt,nt,nt,nt,nt
CC(=O)Nc1ccc(S(=O)(=O)N2CCN(Cc3cccc([N+](=O)[O-])c3)CC2)cc1,-1%,18µM*,-7,0%,-15,-10%,-1%,-4%,6%,8%,12%
CCOC(=O)C1CCCN(C/C=C/c2ccccc2)C1 (stereo not drawn),-2%,16µM*,-3,-2%,-7,3%,67%,14%,11%,10%,-1%
CC(=O)C(C(C)=O)c1c(Cl)c(O)c(O)c2c(C(=O)c3ccccc3)coc12,11µM*,18µM*,11,2.5µM*,3,?,-12%,-16%,?,-24%,-12%
COc1ccc(NC(=O)c2nc(S(=O)(=O)Cc3ccc(C)cc3)ncc2Cl)cc1,nt,nt,nt,?,nt,-3%,nt,nt,nt,nt,nt
CCn1nccc1NC(=O)c1csc([C@H]2C[C@H](O)[C@@H](CO)O2)n1,nt,nt,nt,nt,nt,6%,nt,nt,nt,nt,nt
O=C(NCCCNCCCNC(=O)c1ccc(/C=N/O)nc1)c1ccc(/C=N/O)nc1,-1%,4µM*,-2,-21%,-6,6%,-18%[38.3 µM],2%,-9%,-4%,-25%
CC[C@H]1C2=C3C(CC[C@H]4C(OCc5ccc(F)cc5C(F)(F)F)OC[C@](C)([C@@H]34)N(C(=O)OC(C)(C)C)C2)C2COC(=O)OCC21 (stereo partly drawn),nt,-7%,nt,nt,nt,nt,nt,nt,nt,nt,nt
CCNc1nc(NC(C)C)nc(NS(=O)(=O)c2ccc(C)cc2)n1,-1%,28µM*,-2,9%,1,3%,-20%,-2%,?,?,40µM*
